Hits are enriched below; roughly 9.3% of the tested compounds scored in any of these assays.
NPC1 prom act = qHTS Assay for NPC1 Promoter Activators | Huh7 NPC1 promoter luciferase reporter, 24 h | Potency, µM (doses to about 9.22 µM), inactives show at the top dose activation, actives largely listed as activators | 320,000 tested, 2.4% active; also: % of control where 0% means no effect; nearly all actives have a fitted effect of over 60% in size
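Quantitative HTS used a cell-based reporter: Huh7 cells stably bearing the NPC1 promoter upstream of luciferase were treated with compounds for 24 h, and promoter activation was read as luminescence.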
FLuc counter = qHTS profiling assay for firefly luciferase inhibitor/activator using purifed enzyme and Km concentrations of substrates (counterscreen for miR-21 project) | Luciferin 4-monooxygenase (Photinus pyralis), P08659 | purified FLuc, Km substrates, luminescence inhibition | Potency, µM (titrated, usually from 57.5 µM), for the others: at the highest dose activity change, negative = inhibition, usual class: inhibitors | 360,000 tested, 6.9% active | AID 588342, 2011;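 also: plate controls were vehicle for no effect and reference inhibitor for full effect; nearly all actives have a fitted effect of over 55% in size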
Target sequence (P08659 whole entry, looked up): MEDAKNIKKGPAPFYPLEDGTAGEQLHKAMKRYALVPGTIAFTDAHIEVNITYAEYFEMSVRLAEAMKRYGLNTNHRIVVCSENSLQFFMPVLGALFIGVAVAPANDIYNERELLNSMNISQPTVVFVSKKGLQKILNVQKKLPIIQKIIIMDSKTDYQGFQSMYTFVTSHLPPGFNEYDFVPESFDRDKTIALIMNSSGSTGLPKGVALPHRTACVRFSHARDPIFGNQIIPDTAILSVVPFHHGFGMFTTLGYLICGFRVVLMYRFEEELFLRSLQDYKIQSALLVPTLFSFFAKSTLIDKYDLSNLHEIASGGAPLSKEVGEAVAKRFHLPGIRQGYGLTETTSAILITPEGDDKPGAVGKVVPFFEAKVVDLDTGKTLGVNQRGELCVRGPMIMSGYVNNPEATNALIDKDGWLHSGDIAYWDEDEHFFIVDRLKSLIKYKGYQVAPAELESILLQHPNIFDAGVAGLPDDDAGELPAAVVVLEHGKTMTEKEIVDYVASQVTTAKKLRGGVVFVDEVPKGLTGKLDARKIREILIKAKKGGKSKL
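Purified P. pyralis luciferase (10nM final) with 10uM D-luciferin and 10uM ATP (Km levels) in 50mM Tris acetate pH 7.5, 10mM Mg acetate, 0.01% Tween-20, 0.05% BSA; qHTS 6-point titration, ~60 µM downward; luminescence read.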
ELG1 genotoxic = qHTS screen for small molecules that induce genotoxicity in human embryonic kidney (HEK293T) cells expressing luciferase-tagged ELG1. HEK293T ELG1-luciferase reporter, luminescence, 16 h. Potency, µM (titrated, usually from 46 µM), without a hit: at the top dose activity change, positive = activation, hits mostly activators. 330,000 tested, 1.3% active. AID 504466, 2011; also: % of control where 0% means no effect; nearly all actives have a fitted effect of over 60% in size
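Screening used a luciferase reporter fused to human ELG1 in HEK293T cells. Luminescence was read on a CCD plate imager after 16 hr exposure and 30 min ONE-Glo incubation.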
SMN2 splice up = qHTS Assay for Enhancers of SMN2 Splice Variant Expression; 210,000 tested, 2.8% active; AID 1458, 2008; HEK293 SMN2-luciferase splicing reporter, luminescence, 30-36 h; Potency, µM (series often up to 46.1 µM), for the others: top-dose activity change, positive = activation, actives largely listed as activators; also: % of control where 0% means no effect; nearly all actives have a fitted effect of over 55% in size
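HEK293 cells carry an SMN2 minigene-luciferase reporter in which exon 7 inclusion puts luciferase in frame. Cells were seeded at 2000 cells/well, attached for 10-12 hours, then exposed to compounds for 30-36 hours at 37C before ONE-Glo luminescence.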
Rab9 promoter act = qHTS Assay for Rab9 Promoter Activators | Huh7 Rab9 promoter-luciferase reporter, luminescence, 24 h | Potency, µM (series often up to 9.22 µM), inactives show top-dose activation, negative = inhibition, most hits filed as activators | 320,000 tested, 2.8% active; also: % of control where 0% means no effect; nearly all actives have a fitted effect of over 60% in size
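Using Huh7 cells stably transfected with Rab9 promoter–luciferase, compounds were incubated 24 h at 37 °C, 5% CO2; luciferase luminescence was read 10 min after reagent addition.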
ELG1 DNA repair = qHTS screen for small molecules that inhibit ELG1-dependent DNA repair in human embryonic kidney (HEK293T) cells expressing luciferase-tagged ELG1; 330,000 tested, 2.3% active; AID 504467, 2011; Potency, µM (top dose mostly 46.1 µM), for the others: at the highest dose activity change, negative = inhibition, usual class: inhibitors; HEK293T ELG1-luciferase reporter, luminescence, 16 h; DNA damage induced by 5-fluorouridine; also: % is scaled to controls: 0 for no effect and ±100 for the full control effect; nearly all actives have a fitted effect of over 55% in size
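HEK293T cells expressing luciferase-tagged ELG1 (2,000/well) received 5-Fluorouridine plus compound or DMSO for 16 hr at 37 °C. Luciferase was read by ONE-Glo luminescence after 30 min at room temperature.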
The depositor's hits bear a star; ? = inconclusive; . = no result shown; [ ] = dose if it differs, or a comment. Calls follow the shape of the dose curve; as a rule, active = well fitted curve in the direction sought with a large enough effect; inconclusive = small, poorly fitted or top-dose-only effect, or another doubt; inactive = no such curve, though single readings can be large; an effect the other way counts as inactive or inconclusive. Potency is read from the fitted curve at half-maximal effect.

SMILES	NPC1 prom act	FLuc counter	ELG1 genotoxic	SMN2 splice up	Rab9 promoter act	ELG1 DNA repair
CCOC(=O)N1CCN(C2=CC(=O)OC23CCCCC3)CC1	-1%	-15%	-1%	-14%	0%	1%
CCCCOC(=O)C(C#N)c1nc2ccccc2nc1N1CCOCC1 (configuration not stated)	-2%	-1%	0%	-5%	-2%	21µM*
CC(CNC(=O)Cn1ccc2cc(S(=O)(=O)N3CCCC3)ccc21)c1ccccc1 (configuration not stated)	-5%	-3%	-6%	.	-4%	-11%
COc1ccc2nc(NC(=O)c3sc4nc(C)cc(C)c4c3N)sc2c1	?	0.12µM*	?	.	?	?
COc1ccc(C(NC(=O)C2C3C=CC(C3)C2C(=O)O)c2ccccc2)cc1 (configuration not stated)	-4%	-6%	0%	.	-3%	1%
C=CCn1c2ccccc2c(=O)c2cc(C#CC3(O)CCCCC3)ccc21	1.3µM*	0.76µM*	?	.	0.71µM*	?
Cc1cccc(/C(N)=N/OC(=O)c2cccs2)c1	1.1µM*	0.76µM*	?	?	1.3µM*	?
CCn1c(Cc2ccccc2)nnc1SCC(=O)Nc1nnc(-c2ccccc2)s1	0%	?	16%	0.11µM*	-3%	?
Nc1c(-c2ccccc2)c(CSc2nc3ccccc3[nH]2)nn1-c1ccc(C(=O)O)cc1	-5%	?	3%	.	-3%	9%
O=C(NCCSCc1ccco1)Nc1cccc(Cl)c1	?	17µM*	10%	?	?	?
C(=C\c1ccncc1)/c1ccncc1	2%	5%	3%	.	-6%	0%
COc1ccc(NC(=O)c2ccco2)c([N+](=O)[O-])c1	?	21µM*	?	35µM*	2.5µM*	?
CCOc1ccccc1NC(=O)CCC(=O)Nc1ccccc1OCC	9%	6%	8%	5%	-1%	?
CC(=O)N1N=C(c2ccccc2)CC1c1cn(C)c2ccccc12 (configuration not stated)	-1%	19µM*	?	14%	-5%	?
O=C(NNC(=O)c1ccc(Br)cc1)c1ccncc1	1%	?	4%	.	1%	?
CCOC(=O)c1c(C)sc(-c2c(-c3cc(C)ccc3C)[nH]c3c2c(=O)[nH]c(=O)n3C)c1O	.	-18%	.	.	.	.
CCC(=O)c1ccc(N2CCC(C)CC2)c(F)c1	8%	21µM*	13%	.	29%	?
COc1ccc2c(c1OC)C(=O)N1N=C(c3ccc(Br)cc3)CC21 (configuration not stated)	3%	24µM*	0%	-30%	7%	?
COc1cccc(/C=N/N=C(\N)c2nonc2N)c1O	?	?	18µM*	?	2.5µM*	?
COc1ccc(C(=O)COC(=O)c2cccnc2Cl)c(OC)c1	21%	11µM*	21µM*	-1%	2.2µM*	?
COc1ccc(CCNC(=O)c2nn(-c3ccc(C)cc3)c(=O)c3c2c2ccccc2n3C)cc1OC	.	3%	.	-8%	.	.
CCn1c(=O)c2sccc2n(Cc2cc(C(=O)OC)ccc2OC)c1=O	1%	-1%	8%	.	0%	8%
CC1CCc2c(sc(NC(=O)CSc3nnc(-c4ccccc4)o3)c2C#N)C1 (configuration not stated)	-2%	2%	9%	9%	1%	27%
COC(=O)CCC(=O)N(C)CC1CCCN(CCc2cccc(C(F)(F)F)c2)C1 (configuration not stated)	-4%	4%	-1%	.	4%	?
